ssDAF12 agonist: activators of S. stercoralis DAF-12 nuclear receptor; HEK293 ssDAF-12/GRIP1 lit1-tk-luc reporter, luminescence; % of 3 µM dafachronic acid response; actives 1% (n = 370,000); activation, % at 6.8 µM;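 active = activation above the mean over all tested compounds plus 3 SD, cut at about 0.9% in these data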;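 note: 0% = DMSO-only wells and 100% = 3 µM delta7-dafachronic acid wells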
hgDAF-12 ag: activates the H. glycines DAF-12 receptor ligand-binding domain. HEK293 GAL4-hgDAF12 UAS-luciferase reporter, agonist luminescence; normalized to butyrate control. AID 687014. actives 1.8% (n = 370,000). activation, % at 6.8 µM;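 active = activation above a cutoff set at the mean of all screened compounds plus 3 SD, cut at about 10% in these data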;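 note: 0% = DMSO wells and 100% = sodium butyrate wells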
DAX1 inh-1: inhibitors of human orphan nuclear receptor DAX1 (NR0B1). P51843. HEK293 Gal4-DAX1 luciferase reporter, luminescence. inhibition, % at 6.75 µM. actives 0.99% (n = 340,000);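 active = inhibition above the mean over all tested compounds plus 3 SD, cut at about 4.2% in these data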;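 note: 0% = DAX1-transfected cells with DMSO and 100% = empty-vector control cells with DMSO; inhibition shows as a rise in luminescence from relieved DAX1 repression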
Target sequence (P51843 207-470 limits assumed): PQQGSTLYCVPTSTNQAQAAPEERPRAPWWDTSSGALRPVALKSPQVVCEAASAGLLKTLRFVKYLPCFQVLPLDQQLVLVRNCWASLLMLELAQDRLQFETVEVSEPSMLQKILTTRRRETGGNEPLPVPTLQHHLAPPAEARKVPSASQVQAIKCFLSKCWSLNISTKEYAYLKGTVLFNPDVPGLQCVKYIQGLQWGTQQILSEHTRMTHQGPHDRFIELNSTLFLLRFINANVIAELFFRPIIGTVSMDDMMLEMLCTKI
hcDAF-12 act: activators of H. contortus DAF-12 nuclear receptor. HEK293 hcDAF-12 lit1-tk-luc reporter, luminescence; 0% DMSO, 100% Δ7-dafachronic acid. activation, % at 6.8 µM. actives 1.4% (n = 370,000);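 active = activation above the mean of all tested compounds plus 3 SD, cut at about 5.5% in these data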;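 note: 100% = response to 3 µM Δ7-dafachronic acid high control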
SMARCA2 activ: SMARCA2 function activation, primary screen | MG213 cells, MMTV-luciferase reporter, dexamethasone, overnight | activation, % at 9.1 µM | actives 1% (n = 370,000); in the data active = activation above about 7.8%;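 note: 0% = vehicle wells and 100% = reference activator wells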
DAX1 inh-2: DAX1 (NR0B1) inhibition, primary screen; HEK293T StAR-luciferase reporter, SF-1/DAX-1 repression relief; actives 1.1% (n = 370,000); inhibition, % at 6.8 µM;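 active = inhibition above the mean over all tested compounds plus 3 SD, cut at about 3.6% in these data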;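 note: 0% = DAX-1 cells with DMSO and 100% = cells lacking DAX-1 with DMSO; higher inhibition means more luminescence from relief of DAX-1 repression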
* hit, by the source's call; x = no result shown. Shown are actives, neighbours in structure and some others; about 4.8% of the full set was active somewhere.

SMILES | ssDAF12 agonist | hgDAF-12 ag | DAX1 inh-1 | hcDAF-12 act | SMARCA2 activ | DAX1 inh-2
ON=C1c2ccccc2-c2ccccc21 | -1 | 4 | 1 | 2 | -1 | 1
CCN(C(=O)C1CCN(c2nc(-c3ccc(OC)cc3)no2)CC1)c1ccccc1 | -1 | 9 | 0 | 2 | 1 | -1
O=C(NC1CC1)C1=C[C@H](c2ccc3c(c2)OCO3)C[C@H](OCc2ccc(CO)cc2)O1 | 0 | 11* | 2 | -1 | 3 | 0
COCCN=C1S/C(=C\c2cc(C)n(-c3ccc(F)cc3F)c2C)C(=O)N1C | 0 | 4 | x | 5.7* | x | x
O=C(c1ccc([N+](=O)[O-])cc1)N1CCOCC1 | 8.9* | 0 | 0 | -1 | 4 | 0
C=CCN1CC(c2nc3ccccc3n2Cc2ccccc2)CC1=O (stereo not given) | -1 | -2 | -1 | 1 | -2 | -1
COc1ccc2nc(NC(=O)c3cc(C)oc3C)sc2c1 | 0 | 11* | 0 | 1 | 2 | 2
N/C(=N\OC(=O)c1cc(Br)ccc1Cl)c1cccnc1 | 0 | 2 | 3 | 5 | -1 | 1
COCCNC(=O)CSc1ccccc1C(=O)NCC1CCCCC1 | -1 | -1 | 6.6* | 1 | -4 | 0
CCOC(=O)C1(c2ccccc2)SC(C(=O)OCC)(c2ccccc2)S1 (stereo not given) | -2 | -1 | 1 | -2 | -1 | 0
C=CCn1c(COc2ccc(OC)cc2)nnc1SCn1nnc2ccccc2c1=O | 6.3* | -1 | 2 | -2 | 0 | 0
COc1cccc(CN2CC(C(=O)N3CCN(C(C)C)CC3)CCC2=O)c1 (stereo not given) | -1 | 1 | 4.6* | -1 | -2 | 0
CCOC(=O)c1cn(Cc2ccc(Br)cc2)nn1 | -2 | 0 | 2 | -3 | 4 | 0
COc1ccccc1N1CCN(C(=O)CCNC(=O)Cn2ccc3ccccc3c2=O)CC1 | -1 | -3 | -1 | -1 | -3 | 0
O=C(Oc1ccc2ccccc2c1Br)N1CCCCCC1 | -1 | 0 | -2 | 6.5* | 2 | 3
O=C(NN1C(=O)C2C3C=CC([C@@H]2C1=O)C31CC1)c1ccccc1 (stereo not given in full) | -2 | -2 | 1 | -1 | -6 | 0
CCCCN(C(=O)CSc1cc(C)c2ccc(OC)cc2n1)c1c(N)n(Cc2ccccc2)c(=O)[nH]c1=O | 4.8* | -4 | 0 | 2 | -5 | 0
COc1cccc2oc3cc(C#CC4(O)CCCCC4)ccc3c(=O)c12 | 0 | 6 | 1 | 5.8* | 3 | 4.0*
COc1ccc(S[C@]2(C(=O)N3CCN(c4ncccn4)CC3)CC(=O)N(c3ccc(C#N)cc3)[C@@H]2c2ccc(OC)cc2)cc1 | -2 | -5 | x | -3 | 0 | -1
CCOC(=O)CCc1c(C)n[nH]c1C | -1 | -2 | -1 | 1 | -4 | -1
N#Cc1cccc(C#N)c1N1CCC(C#N)CC1 | -1 | 11* | x | -2 | -1 | 0
CC1CCc2[nH]nc(C(=O)O)c2C1 (stereo not given) | -1 | 0 | 3 | 1 | -1 | 0
Cc1nc(-c2cc(-c3ccc(Cl)cc3)no2)cs1 | -1 | 3 | 4.5* | 0 | 5 | 1
O=C(Nc1ccc2c(c1)OCO2)c1cncc(Br)c1 | -1 | 11* | 2 | 1 | 7 | 1
CN(C)S(=O)(=O)c1cccc(NC(=O)COC(=O)c2cc(-c3cccc(Br)c3)nc3ccccc23)c1 | -2 | 4 | -1 | 0 | -3 | 0
SMILES | ssDAF12 agonist | hgDAF-12 ag | DAX1 inh-1 | hcDAF-12 act | SMARCA2 activ | DAX1 inh-2
COc1ccc([N+](=O)[O-])cc1NC(=S)NC(C)=O | 0 | -2 | 8.8* | 1 | -4 | 0
Cc1ccc(S(=O)(=O)N2[C@@H](c3ccc(Br)cc3)C(C(=O)O)=CC[C@H]2c2cccc(C)c2)cc1 | -1 | 0 | 1 | -1 | 0 | 0
Cc1cccnc1NS(=O)(=O)c1ccccc1 | -1 | -2 | -1 | 3 | 7.9* | -1
Cc1ccc(CNC(=O)COc2ccc(C)nc2[N+](=O)[O-])cc1 | -1 | -1 | 0 | -4 | 0 | 0
COc1ccc(/C=C/C(=O)CC(O)(c2ccccc2)C(F)(F)F)cc1 (stereo not given) | -2 | -5 | -1 | 1 | -2 | -1
C/C(=C\C(=O)Nc1cscc1C)C(=O)O | 1.1* | 2 | 1 | 5 | 0 | 0
NS(=O)(=O)c1ccc(CCNS(=O)(=O)c2ccc(Cl)cc2)cc1 | -1 | -1 | -1 | -1 | -2 | 0
C#CC1(N2CCCCC2)CCCCC1 | -1 | 1 | 2 | 0 | -3 | 0

Screening data as filed in PubChem BioAssay.
